PfHsp90 yeast 2: inhibits growth of yeast expressing Plasmodium falciparum Hsp90 | S. cerevisiae expressing PfHsp90, BacTiter-Glo ATP, 48 h; yeast lacking PDR1 and PDR3 efflux regulators | inhibition, % at 9.4 µM | 310,000 tested, 0.32% active;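 active = every replicate shows inhibition above about 80%, whatever the replicate mean, limit read from the data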;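 note: 0% = DMSO neutral controls and 100% = 20 µM radicicol positive controls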
EBI2 antag: antagonists of human EBI2 receptor; inhibition, % at 5 µM; EBI2 beta-arrestin recruitment, luminescence, 7a,25-OHC stimulated; AID 651636; 360,000 tested, 0.81% active; P32249; in the data active = inhibition above about 38%;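 note: enzyme fragment complementation signal reports receptor beta-arrestin coupling in cells; 0% = agonist plus DMSO wells and 100% = wells without agonist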
Target sequence (P32249 whole entry, looked up, the tested form may be a part): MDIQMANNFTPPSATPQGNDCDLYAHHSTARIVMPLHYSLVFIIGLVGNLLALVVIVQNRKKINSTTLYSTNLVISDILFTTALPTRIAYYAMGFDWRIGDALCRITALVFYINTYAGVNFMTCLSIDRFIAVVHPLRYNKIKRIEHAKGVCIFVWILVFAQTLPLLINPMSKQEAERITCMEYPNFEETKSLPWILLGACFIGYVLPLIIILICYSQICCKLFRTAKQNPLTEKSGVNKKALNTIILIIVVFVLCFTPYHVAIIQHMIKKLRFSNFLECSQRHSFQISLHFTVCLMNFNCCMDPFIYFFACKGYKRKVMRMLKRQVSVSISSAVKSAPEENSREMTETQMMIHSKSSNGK
tim10-1 inh: tim10-1 yeast growth inhibition. S. cerevisiae tim10-1 ts strain growth, BacTiter-Glo, 24 h. inhibition, % at 20 µM. 330,000 tested, 2.2% active;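 active = inhibition of at least 40%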;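 note: mutant grown at 25 °C; 0% = DMSO wells with yeast and 100% = wells holding no yeast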
SKKanGAS inh: inhibitors of SKKanGAS S. pyogenes growth in kanamycin (SK-promoter or general growth effect). BacTiter-Glo, 6 h. inhibition, % at 7.5 µM. 300,000 tested, 1.3% active. AID 1662;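 active = mean replicate score, as percent of positive control median, at least 50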;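 note: strain carries kanamycin resistance gene driven by streptokinase promoter and grows in 40 µg/ml kanamycin; loss of luminescence reflects streptokinase promoter inhibition or plain growth inhibition; 0% = median of DMSO wells and 100% = positive control at its reference dose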
TIM10 inh: inhibits growth of TIM10 yeast strain. S. cerevisiae TIM10 strain growth, BacTiter-Glo luminescence, 24 h. inhibition, % at 10 µM. 330,000 tested, 1.4% active. AID 463195;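 active = inhibition of 40% or more at the single tested concentration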;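 note: wild-type TIM10 isogenic control strain grown at permissive 25 °C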
tim23-1 inh: growth inhibitors of tim23-1 mutant yeast; 330,000 tested, 1.3% active; S. cerevisiae tim23-1 growth, BacTiter-Glo luminescence, 24 h; inhibition, % at 20 µM;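 active = growth inhibition of the mutant yeast at or above 50%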;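 note: temperature-sensitive mutant grown at 25 °C; plate controls were DMSO-treated mutant yeast for no effect and medium wells lacking yeast for full effect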
EBI2 antag conf: EBI2 (human) antagonism, single concentration confirmation; 2,400 tested, 29% active; inhibition, % at 5 µM; EBI2 beta-arrestin luminescence, 7a,25-OHC antagonism; shares compounds with EBI2 antag;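 active = inhibition of at least 50%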
EBI2 ag: counter-screen for EBI2 antagonists: EBI2 agonist activity. EBI2-expressing cells, agonist mode, luminescence, 60 min; 0% vehicle, 100% 7α,25-dihydroxycholesterol control. AID 652000. shares compounds with EBI2 antag. 2,400 tested, under 10 active. activation, % at 5 µM;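 active = activation of at least 50%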
bGal counter: counter-screen for EBI2 antagonists: E. coli beta-galactosidase inhibition; inhibition, % at 5 µM; AID 652176; purified beta-galactosidase, luminescent Galacton Star, 15 min; 2,400 tested, 1% active; shares compounds with EBI2 antag;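 active = replicate-average signal at least 3 plate SD below neutral wells, shown as high inhibition, flagging enzyme-inhibiting false positives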;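 note: 0% = DMSO wells with enzyme and 100% = wells lacking enzyme; higher means stronger loss of beta-gal luminescence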
* = called active by the depositor; x = no result shown. This is a sample that favours compounds with a hit; in the whole collection about 4.7% have one here.

SMILES | PfHsp90 yeast 2 | EBI2 antag | tim10-1 inh | SKKanGAS inh | TIM10 inh | tim23-1 inh | EBI2 antag conf | EBI2 ag | bGal counter
C(=N\N(Cc1ccccc1)c1ccccc1)/c1cccnc1 | -20 | 0 | -4 | 19 | -1 | 20 | x | x | x
CC1CCCCN1CC(=O)Nc1sc2c(c1C#N)CCC2 (stereo not drawn) | -24 | -4 | 14 | 3 | 6 | 8 | x | x | x
CCOC(=O)C1CCN(C(=O)/C=C/c2ccc3c(c2)OCO3)CC1 | -25 | 56* | 15 | 11 | -1 | 8 | 33 | -1 | -9
O=C1/C(=C\c2ccc(Cl)cc2)CCC1CNc1ccc(Cl)cc1 (stereo not drawn) | 147* | 47* | x | x | x | x | 11 | 1 | 8
CC(OC(=O)CNC(=O)c1ccc2ccccc2c1)C(=O)N(C)C1CCCCC1 (stereo not drawn) | -21 | 50* | 40 | -2 | 12 | 22 | 25 | -1 | -10
Cc1cc(C)nc(SCc2cc(=O)c(OC(=O)c3ccc(Br)o3)co2)n1 | 22 | -27 | 6 | -2 | 40 | 38 | x | x | x
CCCCCCSc1ccc(-c2nc3ccc(C)cn3c2NCc2ccccc2)cc1OC | 6 | 72* | 18 | 33 | 13 | 13 | 44 | 1 | 2
c1ccc(Nc2nc(-c3cccnc3)cs2)nc1 | -8 | 0 | 10 | -11 | 12 | -4 | x | x | x
COc1cccc(SCC2(O)CCN(C(=O)c3ccc(Cl)cc3)CC2)c1 | -9 | 55* | -9 | -5 | -2 | 25 | 48 | 0 | 5
Cc1ccc(OCc2nnnn2-c2ccccc2)cc1 | -6 | 51* | 20 | -2 | 26 | 23 | 33 | 1 | 7
COc1ccccc1-c1cc(NC=O)c2ncc(-c3cccc(C(=O)N(C)C)c3)n2c1 | x | 75* | x | x | x | x | 40 | 0 | 8
O=C(Nc1nnc(C2CC2)o1)c1ccc(S(=O)(=O)N2CCCCC2)cc1 | 6 | 7 | 24 | 8 | 9 | 20 | x | x | x
COc1ccc2nc(C)cc(SCC(=O)N/N=C/c3cccc4ccccc34)c2c1 | 7 | 46* | 2 | -6 | -6 | 6 | 22 | 1 | 7
COc1cc2[nH]c3c(c2cc1OC)CCN1CCCC[C@@H]31 | -10 | 1 | -21 | 4 | -5 | 1 | x | x | x
Cc1ccc(-c2csc3ncnc(SCC(=O)Nc4nnc(C)s4)c23)cc1 | x | 12 | 11 | 13 | 8 | 2 | x | x | x
COc1ccc(OCc2nnc(SCC(=O)N3C(C)CCCC3C)o2)cc1 (stereo not drawn) | 3 | 46* | -77 | 1 | -5 | 20 | 24 | 1 | 7
COc1cccc(-c2csc(N3CCN(C(=O)Nc4ccc(Cl)cc4)CC3)n2)c1 | 6 | 42* | -18 | 38 | 16 | 31 | 22 | -1 | 2
O=C(COc1ccc(Cl)cc1)c1ccc(O)cc1O | -21 | 44* | 13 | 20 | 22 | 37 | 5 | 1 | 2
O=C(c1cc(-c2ccc(Cl)cc2)n[nH]1)N1CCN(C(=O)c2ccco2)CC1 | -33 | 42* | -1 | -3 | -4 | 17 | 29 | 2 | 9
CC(C)c1nc2cc(C(=O)N3CCNC(=O)C3c3cccc(F)c3)ccc2o1 (stereo not drawn) | 20 | -2 | 1 | -2 | 0 | 6 | x | x | x
CSc1nc2nccc(-c3ccc(Cl)cc3)n2n1 | 4 | 10 | 10 | -3 | 1 | -6 | x | x | x
Cc1cc(=O)oc2c(C(=O)/C=C/c3ccccc3)c(O)ccc12 | 31 | -12 | 27 | 4 | -7 | 13 | x | x | x
C[C@@H]1CN([C@H](C)CO)S(=O)(=O)c2ccc(C#Cc3ccccc3F)cc2O[C@@H]1CN(C)C(=O)Cc1ccccc1 | x | 72* | x | x | x | x | 79* | -1 | -7
O=C(C1CCCCC1)N1C[C@H](n2cc(C3CC3)nn2)[C@@H](O)C[C@@H]1c1ccccc1 | x | 2 | x | x | x | x | x | x | x
CCc1nc2ccc(C(=O)NCCOc3ccc(OC)cc3)cn2c1N(C)C(=O)COc1ccccc1 | x | 53* | x | x | x | x | 35 | 1 | -1
SMILES | PfHsp90 yeast 2 | EBI2 antag | tim10-1 inh | SKKanGAS inh | TIM10 inh | tim23-1 inh | EBI2 antag conf | EBI2 ag | bGal counter
Cc1cc(/C=c2/sc3nc4ccccc4n3c2=O)c(C)n1-c1ccccn1 | 19 | 36 | 31 | 21 | 36 | 37 | x | x | x
Cc1ccc(OCCOC(=O)C2CCN(S(=O)(=O)c3ccc(C)c(C)c3)CC2)cc1 | -10 | 56* | 20 | -9 | 16 | 22 | 26 | 0 | 7
CC(C)c1ccc(C(C)NCCS(=O)(=O)c2ccc(Br)cc2)cc1 (stereo not drawn) | -8 | 78* | 11 | 0 | 25 | 21 | 61* | 0 | 5
O=S(=O)(NC1CCN(S(=O)(=O)c2c(F)cccc2F)CC1)c1ccc2c(c1)OCCO2 | -22 | -11 | 16 | x | 11 | 19 | x | x | x
COc1ccc(N2CCN(C(=O)Cc3ccc(Cl)cc3)CC2)cc1 | -25 | 11 | 14 | -2 | 6 | 24 | x | x | x
NC(=O)c1cccc(-c2cnc3c(Nc4cccc(OC(F)(F)C(F)F)c4)nccn23)c1 | x | 45* | x | x | x | x | 42 | -2 | -9
O=[N+]([O-])c1ccc(N2CCCCC2)cc1NCCOc1ccccc1 | 19 | 44* | -4 | 2 | 2 | -17 | 35 | -1 | -10
Cc1c(Cl)cnc(NC(=O)COC(=O)c2cccc(S(=O)(=O)N3c4ccccc4CC3C)c2)c1Cl (stereo not drawn) | 1 | 4 | 18 | 12 | 15 | 27 | x | x | x
CCCn1c(=O)c(C(=O)NC(C)c2ccccc2)c(O)c2ccccc21 (stereo not drawn) | 2 | 0 | -34 | -3 | -23 | 35 | x | x | x
COc1ccc(N(C)C(=O)C2CCN(S(=O)(=O)c3cccc4nonc34)CC2)cc1 | 3 | -15 | 6 | -4 | 15 | 13 | x | x | x
COc1cc(-c2ccc3cc(OC)c(OC)c(OC)c3c2)cc(OC)c1OC | x | 18 | x | x | x | x | x | x | x
COc1ccccc1N1CCN(C(=O)c2cc3cc(F)ccc3[nH]2)CC1 | -6 | 87* | 39 | 5 | 35 | 45 | 58* | 2 | 4
CCc1nc2ccc(C(=O)NCCOc3ccc(OC)cc3)cn2c1N(CC)Cc1ccc(OC)c(OC)c1 | x | 58* | x | x | x | x | 38 | -2 | -9
O=C(/C=C/c1ccc(F)cc1)N1CCN(c2ccccn2)CC1 | 4 | 91* | 13 | -27 | 2 | 10 | 81* | 1 | 1
Cc1ccccc1CN(c1ccc(C(=O)Nc2ccccc2C(=O)NCc2ccco2)cc1)S(C)(=O)=O | -31 | 58* | 9 | 13 | 5 | 14 | 13 | -1 | -16
CC(NC(=O)COC(=O)/C=C/c1ccc(Cl)cc1)c1ccccc1 (stereo not drawn) | -2 | 48* | 11 | -4 | -5 | 1 | 15 | -1 | -11
Cc1ccc(S(=O)(=O)N2CCC(=O)N(CCOCc3ccc(Cl)cc3)CC2)cc1 | -1 | 9 | 28 | -9 | 3 | 16 | x | x | x

Bioassay records: PubChem BioAssay, several laboratories
